Pf growth 48h – P. falciparum growth inhibition at 48 hours (one generation); P. falciparum luciferase growth in erythrocytes, 48 h; Potency, µM (titrated, usually from 28.7 µM), inactives show at the highest dose activity change, negative = inhibition, most hits filed as inhibitors; actives 5.9% (n = 310,000); note: potency is the fitted concentration of half-maximal effect
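Firefly luciferase activity from engineered P. falciparum reports growth; inhibitors lower the luminescent signal. Cultures contained 2% hematocrit erythrocytes at 0.1% final parasitemia.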
HCMV inh – inhibitors of human cytomegalovirus. HFF cells, HCMV-luciferase reporter, 72 h; stronger effect = lower value. activity change, negative = inhibition, % at 57.5 µM. actives 4.5% (n = 410,000). AID 1259415; in the data active = activity change below about -60%; inconclusive = no clear call, values can overlap the other calls; inactive = above about -39%
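Luciferase read-out from HCMV-luciferase-infected HFFs (MOI 1 PFU/cell) 72 h post infection at 37C; compounds added after 16 h cell attachment; activity normalized between buffer-only basal and Salinomycin (10uM) inhibitor controls.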
Pf growth 96h – P. falciparum growth inhibition at 96 hours; actives 6.9% (n = 320,000); P. falciparum luciferase reporter growth, 96 h; AID 504834; Potency, µM (series often up to 28.7 µM), for inactives: at the highest dose activity change, negative = inhibition, hits mostly inhibitors; note: potency is the fitted concentration of half-maximal effect
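P. falciparum expressing integrated firefly luciferase grown in erythrocytes (2% hematocrit, 0.05% parasitemia final) with compounds for 96 hours at 37 C, 5% CO2. Growth inhibition read as loss of luminescence after adding luciferase detection reagent.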
HCV inh – blocks hepatitis C virus; Huh7.5.1 HCVcc-Cre infection, luciferase reporter, 44 h; Potency, µM (highest dose often 41.8 µM), inactives show top-dose activity change, negative = inhibition, most hits filed as inhibitors; actives 3.4% (n = 340,000); note: potency is the fitted concentration of half-maximal effect
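Infectious HCVcc-Cre (~0.5 moi) was added to cells just after compound, with cells seeded 4 h earlier at 1,000 per well. Luciferase activity after 44 h culture reported infection; substrate was incubated 15 min at room temperature before reading.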
* marks the source's active call; other numbers are inactive results; ? = inconclusive; nt = not tested or not shown; [ ] = dose if it differs, or a comment. A selection: hits, their analogues and other compounds. The true share with any hit is near 13%. Unless noted, calls come from the whole dose curve; as a rule, active = well fitted inhibition curve with a large enough effect; inconclusive = small, poorly fitted or top-dose-only effect, or another doubt; inactive = no such curve, though single readings can be large or run the other way. % is set by controls: 0 for no effect and ±100 for the full control effect.

SMILES | Pf growth 48h | HCMV inh | Pf growth 96h | HCV inh
Cc1cc(N)c2cc(NC(=O)Nc3ccc4nc(C)cc(N)c4c3)ccc2n1 | 1.2µM* | -99* | ? | nt
Cc1ccc(NC(=O)c2ccc3oc(=O)c(S(=O)(=O)c4ccccc4)cc3c2)cc1C | nt | 22 | nt | nt
COc1ccc(CNC(=O)C(CC(C)C)NS(=O)(=O)c2ccc3c(c2)CCN3C(C)=O)cc1 (centres undefined) | nt | -12 | nt | nt
O=C(Nc1ccc(F)cc1)N(CCCN1CCOCC1)Cc1cc2cc3c(cc2[nH]c1=O)OCCO3 | 10µM* | 19 | -12% | -17%
CCC(=O)N1CCC1(C)C(=O)Nc1ccc(OC(F)F)cc1 (centres undefined) | nt | -63* | nt | nt
COc1ccccc1CN(Cc1ccco1)S(=O)(=O)c1ccc(-n2cnnn2)c(OC)c1 | 13µM* | -29 | ? | ?
CC(C)CN(C(=O)CN1CCOCC1)c1c(N)n(CC(C)C)c(=O)[nH]c1=O | 21% | -72* | ? | 4%
CCOc1cc(N2CCOCC2)c(OCC)cc1NC(=O)Cc1ccc(OC)c(OC)c1 | 9.3µM* | 1 | 180% | ?
COc1ccc(CN2CCCC(C(=O)c3ccc(Cl)cc3)C2)cc1Cn1cccn1 (centres undefined) | ? | -9 | ? | 10µM*
CCCCOc1ccc(C(C)NC(=O)CCS(=O)(=O)Cc2ccccc2F)cc1 (centres undefined) | 1% | -66* | 7% | -2%
CC(NC(=O)CCl)c1ccccc1Br (centres undefined) | 1.5µM* | ? | 1.5µM* | -13%
COc1cccc(/C=N/NC(=S)NC2CC3CC2C2C=CCC32)c1O (centres undefined) | 2.3µM* | -33 | 1.3µM* | 5%
COc1cccc(-c2cc(NC=O)c3ncc(-c4cccc(C(=O)N(C)C)c4)n3c2)c1 | nt | 70 | nt | nt
COc1ccc(NS(=O)(=O)c2cc(NC(=O)C3CC3)ccc2N2CCCCC2)cc1 | -27% | -101* | 10µM* | 11µM*
O=C(NCC1(N2CCOCC2)CCCCC1)c1cccc(S(=O)(=O)N2CCc3ccccc3C2)c1 | 8.3µM* | 59 | ? | ?
O=C(CSc1nnc(CNC(=O)c2c(F)cccc2Cl)o1)Nc1cccc(F)c1 | nt | 3 | nt | nt
Cc1ccc(C(=O)OC2=C(C(=O)c3ccccc3)N(C)S(=O)(=O)c3ccccc32)cc1 | nt | -8 | nt | nt
CN1CCN(S(=O)(=O)c2ccc3ccccc3c2)CC1 | nt | 9 | 47% | 14%
O=C(c1ccc(S(=O)(=O)Nc2ccc(F)cc2)cc1)N1CCN(C(=O)c2ccco2)CC1 | 7% | -69* | nt | -20%
Cc1cc(C)nc(SCC(=O)OCN2C(=O)c3ccccc3C2=O)n1 | 1.9µM* | -23 | -24% | 26%
Cn1cc(C(=O)c2ccc(Cl)cc2Cl)cc1C(=O)N/N=C(\N)COc1ccc(Cl)cc1 | 0% | 0 | 9.3µM* | 13µM*
COc1ccccc1/C=C(\NC(=O)c1ccc(OC)c(OC)c1)C(=O)Nc1ccc([N+](=O)[O-])cc1 | -4% | -22 | ? | -17%
COC(=O)c1cc(C(=O)c2ccccc2)n2c(=O)/c(=C\N(C)C)sc12 | 32% | 0 | 3% | ?
O=C(Cc1c(F)cccc1Cl)N/N=C/c1cccs1 | 6% | -75* | ? | 5%[8.37 µM]
CC(C)Nc1nc(NC(C)C)nc(C(N)=O)n1 | 6% | 72 | nt | 20%
SMILES | Pf growth 48h | HCMV inh | Pf growth 96h | HCV inh
O=C(c1cnn2c(C(F)F)cc(-c3ccccc3)nc12)N1CCN2CCCC2C1 (centres undefined) | ? | -22 | nt | ?
Cc1cccc(C)c1-n1ncc(C(=O)NCCCN2CCC(C)CC2)c1C1CCN(C(=O)OC(C)(C)C)CC1 | nt | 6 | nt | nt
O=C(CSc1nc2c(sc3ccccc32)c(=O)n1Cc1ccccc1)NCC1CCCO1 (centres undefined) | nt | 43 | -8% | -19%
O=C1c2[nH]nc(-c3ccccc3O)c2C(c2ccc(Cl)cc2)N1CCc1ccccc1 (centres undefined) | nt | -95* | nt | nt
CN1CCN(S(=O)(=O)c2ccc(N(C)Cc3ccc(OC(F)F)cc3)c([N+](=O)[O-])c2)CC1 | -11% | ? | ? | 11µM*
O=S(=O)(c1cccc(C(F)(F)F)c1)N1CCN(C(=S)NCc2ccco2)CC1 | 4.7µM* | 23 | 2.3µM* | 0%
COc1ccc(CCn2c(N)c(C(=O)NCc3ccco3)c3nc4ccccc4nc32)cc1OC | 5.2µM* | nt | 18% | ?
O=C(NCc1ccncc1)C(=O)N/N=C/c1ccccc1OCc1ccccc1 | -12% | -19 | 8% | 19%
CCOC(=O)C(NCc1ccccc1NC(=O)OC(C)(C)C)c1nnnn1Cc1ccccc1 (centres undefined) | nt | 24 | nt | nt
Cc1cccc(NC(=O)NCCn2c(=O)oc3ccc(C)cc32)c1 | nt | -19 | nt | nt
O=C(c1ccc(-c2ccccc2)cc1)N1CCN(c2ncccn2)CC1 | -7% | 32 | 10µM* | 5%
CCOc1ccccc1-c1nnc(SCc2ccc(Cl)cc2)o1 | nt | 47 | nt | nt
Cc1nc2ccc(NC(=O)c3ccccc3)cc2s1 | 20% | 29 | 0% | 6%
CCn1c(CCCCc2n[nH]c(=S)n2CC)n[nH]c1=S | 4% | 17 | 18% | 7%
COc1ccccc1NC(=O)CN1CCN(CC(=O)Nc2cc(C)ccc2OC)CC1 | ? | -17 | 31% | -8%
C/C(=N\OC(=O)c1c(-c2ccccc2Cl)noc1C)c1ccncc1 | 31% | -1 | 23% | -11%
CN(C)S(=O)(=O)N1CCN(S(=O)(=O)c2ccc3ccccc3c2)CC1 | nt | -34 | ? | 14%
O=C(CCCn1c(=O)c2cccn2c2cccnc21)Nc1ccccc1Br | nt | 43 | nt | nt
C/C(=N/NC(=O)c1ccc(-c2ccccc2)cc1)c1cccc(O)c1 | 5% | -11 | 5.9µM* | -29%
Cc1ccc(NC(=O)NCc2cccnc2)cc1 | 32% | 32 | -6% | 13%
Cc1ccc(/C=N/Nc2ccc3ccccc3n2)o1 | 77% | -79* | -89% | -30%
CC(C)(C)NC(=O)Cn1c(SCC(N)=O)nc2ccccc21 | -4% | 25 | -17% | 2%
CCOC(=O)N/N=C(\C)c1ccc(Br)cc1 | nt | 4 | 12µM* | -9%
CC(=O)c1ccc(N2CCN(Cc3cc(=O)n4c(-c5ccccc5)csc4n3)CC2)cc1 | nt | 10 | nt | 13µM*
COc1cccc(OC)c1OCCN1CCC(C(=O)NC(c2ccc3c(c2)OCO3)c2ccccn2)CC1 (centres undefined) | nt | -61* | nt | nt
SMILES | Pf growth 48h | HCMV inh | Pf growth 96h | HCV inh
CCOc1ccccc1CNC(=O)c1ccc2c(c1)nc1n2CCCCC1 | nt | -68* | nt | nt
O=C(NCc1ccccc1)c1ccc2c(c1)CCN2S(=O)(=O)c1ccc(Cl)cc1 | nt | -22 | nt | nt
CCN1C(C(=O)c2ccccc2)=C(OC(=O)COc2ccccc2)c2ccccc2S1(=O)=O | nt | -60* | nt | nt
Cc1cc(Br)ccc1SCC(=O)OCC(=O)NCc1ccco1 | 19% | -12 | 31% | 1%
Cc1cc(Br)ccc1NS(=O)(=O)c1c(C)[nH]c(=O)[nH]c1=O | 2% | -37 | 5.2µM* | -4%
CC(CC(=O)Nc1ccc2c(c1)c(=O)n(C)n2Cc1ccc(Cl)cc1)C(F)(F)F (centres undefined) | nt | -72* | nt | nt

Source: PubChem (National Center for Advancing Translational Sciences (NCATS))
